Laboratory results: PubChem BioAssay AID1159580 (chemical genetic matrix, 2015)
Several values for one entry are separate records, joined by “and”; a condition that tells them apart may be missing. Identical values can stand only once. Among all 5,500 compounds or so, about 2,000 (36%) were called active. Not shown: some 18% with an inconclusive outcome. Cut-off read from the data, not from the text of the source: active = normalized growth mostly below about 0.91 (no sharp cut-off); inconclusive = no clear call, values can overlap the other calls; inactive = mostly above about 0.92. Some of the results follow.

Experiment: chemical genetic growth profiling, strain panel (AID 1159580);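 note: tested at 20 µM; growth read once vehicle control cultures reached saturation at 30 °C; 1 = growth at the plate median or of vehicle wells; lower values mean less growth of the strain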
Conditions: S. cerevisiae deletion strains, growth OD

Measured: normalized growth

CC(=O)O[C@H]1CC[C@@]2(C)C(C[C@@H](OC(C)=O)[C@]3(C)C2CC[C@@]2(C)[C@H](c4ccoc4)OC(=O)[C@H]4O[C@]423)C1(C)C (some centres not stated)
inactive: locus YAL013W, strain DEP1, active compounds read low 0.993 | locus YAL021C, strain ccr4, active compounds read low 1.01 | locus YAL026C, strain drs2, active compounds read low 1 | locus YAL030W, strain snc1, active compounds read low 0.99 | locus YBL061C, strain skt5, active compounds read low 0.996 | locus YBR009C, strain hhf1, active compounds read low 0.987 | locus YBR021W, strain FUR4, active compounds read low 0.999 | locus YBR023C, strain chs3, active compounds read low 0.997 | locus YBR171W, strain sec66, active compounds read low 1 | locus YBR229C, strain ROT2, active compounds read low 1 | locus YBR231C, strain swc5, active compounds read low 1.01 | locus YBR279W, strain paf1, active compounds read low 1 | locus YCL011C, strain gbp2, active compounds read low 0.993 | locus YCL016C, strain dcc1, active compounds read low 1 | locus YCL029C, strain bik1, active compounds read low 1.01 | locus YCL061C, strain MRC1, active compounds read low 1 | locus YCL069W, strain vba3, active compounds read low 0.998 | locus YCR088W, strain abp1, active compounds read low 0.995 | locus YDL005C, strain med2, active compounds read low 0.996 | locus YDL035C, strain GPR1, active compounds read low 0.998 | locus YDL040C, strain nat1, active compounds read low 0.988 | locus YDL074C, strain BRE1, active compounds read low 1.04 | locus YDL101C, strain DUN1, active compounds read low 1.03 | locus YDL185W, strain tfp1, active compounds read low 1.01 | locus YDL192W, strain arf1, active compounds read low 0.992 | locus YDR001C, strain nth1, active compounds read low 0.99 | locus YDR069C, strain doa4, active compounds read low 0.991 | locus YDR101C, strain arx1, active compounds read low 1.01 | locus YDR137W, strain rgp1, active compounds read low 1.08 | locus YDR159W, strain sac3, active compounds read low 0.983 | locus YDR162C, strain NBP2, active compounds read low 1.02 | locus YDR195W, strain ref2 0.93 | locus YDR297W, strain sur2, active compounds read low 0.999 | locus YDR318W, strain mcm21, active compounds read low 1.01 | locus YDR334W, strain swr1, active compounds read low 0.985 | locus YDR335W, strain msn5, active compounds read low 0.999 | locus YDR388W, active compounds read low 1.01 | locus YDR392W, strain spt3, active compounds read low 0.914 | locus YDR502C, strain sam2, active compounds read low 1.03 | locus YEL003W, strain gim4, active compounds read low 0.991 | locus YEL037C, strain rad23, active compounds read low 0.988 | locus YEL061C, strain CIN8 (second series), active compounds read low 0.987 | locus YEL061C, strain CIN8, active compounds read low 1.01 | locus YER015W, strain faa2, active compounds read low 0.998 | locus YER016W, strain bim1, active compounds read low 0.999 | locus YER110C, active compounds read low 1.02 | locus YER111C, strain swi4, active compounds read low 0.983 | locus YER155C, strain BEM2 (second series), active compounds read low 0.988 | locus YER155C, strain BEM2, active compounds read low 1 | locus YER167W, strain BCK2, active compounds read low 0.993 | locus YFR010W, strain ubp6, active compounds read low 0.992 | locus YGL078C, strain dbp3, active compounds read low 1.02 | locus YGL086W, strain mad1, active compounds read low 1.01 | locus YGL167C, strain pmr1, active compounds read low 0.994 | locus YGL173C, strain kem1, active compounds read low 1 | locus YGL227W, strain vid30, active compounds read low 1 | locus YGL240W, strain doc1, active compounds read low 0.978 | locus YGL248W, strain PDE1, active compounds read low 1.02 | locus YGL253W, strain hxk2, active compounds read low 1 | locus YGR078C, strain PAC10, active compounds read low 1.02 | locus YGR135W, strain pre9, active compounds read low 1.06 | locus YGR229C, strain SMI1, active compounds read low 0.959 | locus YGR252W, strain gcn5, active compounds read low 1.1 | locus YHR013C, strain ard1, active compounds read low 0.981 | locus YHR027C, strain rpn1, active compounds read low 0.998 | locus YHR030C, strain SLT2, active compounds read low 1.05 | locus YHR079C, strain IRE1 (second series), active compounds read low 1.02 | locus YHR079C, strain IRE1, active compounds read low 1.04 | locus YHR094C, strain hxt1, active compounds read low 1.01 | locus YHR129C, strain ARP1, active compounds read low 1.01 | locus YHR142W, strain chs7, active compounds read low 1.03 | locus YHR200W, strain rpn10, active compounds read low 1.04 | locus YIL066C, strain RNR3, active compounds read low 0.999 | locus YIL073C, strain SPO22, active compounds read low 1.04 | locus YIL125W, strain kgd1, active compounds read low 1.01 | locus YIR030C, strain dcg1, active compounds read low 1 | locus YJL092W, strain hpr5, active compounds read low 0.998 | locus YJL095W, strain BCK1 (second series), active compounds read low 1 | locus YJL095W, strain BCK1, active compounds read low 1.07 and 1.04 | locus YJL115W, strain asf1, active compounds read low 0.997 | locus YJL129C, strain trk1, active compounds read low 0.987 | locus YJL134W, strain LCB3, active compounds read low 1.01 | locus YJL154C, strain vps35, active compounds read low 1 | locus YJL164C, strain tpk1, active compounds read low 0.995 | locus YJL166W, strain qcr8, active compounds read low 1 | locus YJL168C, strain set2, active compounds read low 1.01 | locus YJL187C, strain SWE1 (second series), active compounds read low 1.04
